MPTP block = mitochondrial permeability transition pore inhibitors, primary screen, biochemical, isolated mouse mitochondria, absorbance; AID 602449, 2012; Ca2+ swelling absorbance, 30 min; inhibition, % at 10 µM; actives 1.4% (n = 360,000);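 active = inhibition of 50% or more, scaled per plate between neutral and stimulator controls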;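 also: 0% = DMSO wells given calcium and 100% = 1 mM EGTA wells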
ATG4B inhibitor = ATG4B protease inhibitors, primary screen, biochemical, fluorescence, uHTS; Cysteine protease ATG4B (Homo sapiens), Q9Y4P1; ATG4B cleavage of LC3-PLA2, NBD-HPC fluorescence, 1 h; inhibition, % at 8.33 µM; actives 0.51% (n = 340,000); in the data active = inhibition above about 40%
Target sequence (Q9Y4P1 whole entry, looked up): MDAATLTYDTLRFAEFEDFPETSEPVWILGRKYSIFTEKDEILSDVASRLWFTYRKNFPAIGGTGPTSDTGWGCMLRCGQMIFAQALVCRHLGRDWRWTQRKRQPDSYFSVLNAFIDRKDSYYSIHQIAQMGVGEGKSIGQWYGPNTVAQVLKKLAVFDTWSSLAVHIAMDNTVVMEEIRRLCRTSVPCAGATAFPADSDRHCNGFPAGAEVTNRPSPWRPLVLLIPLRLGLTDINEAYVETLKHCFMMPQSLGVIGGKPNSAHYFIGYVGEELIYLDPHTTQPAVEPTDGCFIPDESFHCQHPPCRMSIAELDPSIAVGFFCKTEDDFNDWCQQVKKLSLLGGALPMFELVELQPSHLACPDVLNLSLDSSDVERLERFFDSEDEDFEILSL
SKN-1 block = suppressors of acrylamide-induced Pgst-4::GFP reporter in worms, primary screen, SKN-1 inhibitor project, whole organism, uHTS, GFP/RFP fluorescence ratio, strain VP596. C. elegans VP596 Pgst-4::GFP/RFP ratio, 24 h. inhibition, % at 21.8 µM. actives 0.49% (n = 360,000);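 active = interference check ratio from 0.5 to 1.5 plus GFP to RFP signal ratio inhibition reaching or exceeding a fixed threshold, cut at about 30% in these data, passing the limit was not always enough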
CFTR F508del cor = F508del CFTR correction, initial screen, CFBE line, single point; actives 0.36% (n = 350,000); AID 720511, 2013; activity (quench increase), % at 7.58 µM; CFBE cells, YFP halide quenching; stimulated with forskolin plus potentiator P3; % fluorescence drop versus neutral controls;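 active = mean added fluorescence quench of at least 8% versus neutral control, with both replicates also reaching 8%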;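 also: cells transiently co-express mutant CFTR-F508del with the halide-sensitive YFP; corrector assay measuring rescue of mutant channel to the surface after 24 h compound exposure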
CendR NRP1 mod = modulators of CendR peptide binding to NRP-1, primary screen, biochemical, fluorescence polarization, uHTS | Neuropilin-1 (Homo sapiens), O14786 | FAM-RPARPAR peptide binding to NRP-1 | inhibition, % at 25 µM | actives 0.85% (n = 360,000);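 active = inhibition or corrected inhibition above about 18%, plus a signal ratio from 0.5 to 1.5, limit read from the data, passing the limit was not always enough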
* hit, by the source's call; . = no result shown; ! = a repeat was not active. Rows were chosen to be rich in hits. Some 2.7% of all compounds tested hit in one or more screens of this group.

SMILES	MPTP block	ATG4B inhibitor	SKN-1 block	CFTR F508del cor	CendR NRP1 mod
CCc1ccc(N2CC(C(=O)Nc3ccccc3N3CCCC3)CC2=O)cc1 (stereo not drawn)	0	.	21	9.2*	5
CN(CC(=O)NCCc1ccccc1)S(=O)(=O)c1ccc(Br)s1	-1	5	37*	0	11
CC(C)C#Cc1ccc([C@@H]2[C@@H](CO)N3C(=O)CN(S(=O)(=O)c4ccccc4)C[C@@H]23)cc1	.	.	.	12*	.
COc1ccc(Nc2nccc(-c3ccc(C#N)cc3)n2)cc1	1	11	19	0	-4
CC1CC(C)CN(CCOCCSc2ccccc2)C1 (stereo not drawn)	0	15	16	.	0
O=C(O)[C@@H]1CCCN(S(=O)(=O)c2cccc3cccnc23)C1	-1	-2	0	-2	26*
Cc1ccc(-c2noc(-c3cccs3)n2)cc1	2	5	67*	-2	-1
CCOC(=O)CC(=O)CSc1nc2ccccc2c(=O)n1-c1ccc(C(=O)N2CCOCC2)cc1	-1	2	-3	.	-3
Cc1ccc(S(=O)(=O)N(C)C[C@@H]2OCCCC[C@H](C)Oc3ccc(NC(=O)Nc4c(C)noc4C)cc3C(=O)N([C@@H](C)CO)C[C@@H]2C)cc1	.	.	.	1	.
COc1cc(-c2noc(C)c2C#Cc2ccccn2)cc(OC)c1OC	1	-7	9	10*	12
COC1=CC(=NCl)C=CC1=NCl	2	.	18	.	54*
CCCN(C)C[C@@H]1Oc2cc(C3=CCCC3)ccc2S(=O)(=O)N([C@@H](C)CO)C[C@H]1C	.	.	.	-1	.
O=C(Nc1cccc(Cl)c1)NC1CC2CCC(C1)N2Cc1ccco1 (stereo not drawn)	-1	3	-7	3	-2
COCC(=O)N1CCC2(CC1)CN(Cc1cccc(F)c1)[C@H](CO)c1c2c2ccc(OC)cc2n1C	.	.	.	1	.
C=CCC1CCCCC1=C(C#N)c1ccccc1 (stereo not drawn)	1	.	46*	1	-1
CC1=NN(c2ccccc2)C(=O)/C1=C/C=C/C=C/N(C)C	13	10	66*	1	-263
O=C(O)c1ccc(CSC2CCCCC2)cc1	0	5	13	-4	22*
CN1C(=O)c2cc(NS(C)(=O)=O)ccc2OC[C@@H]2O[C@@H](CC(=O)O)CC[C@H]21	.	.	.	2	.
N#CC1=C(N)NC(SCC(=O)c2ccccc2)=C(C#N)C12CCCC2	19	11	-9	.	-9
Cc1csc2sc(-c3ccnc(SCC(=O)NCc4ccccc4)n3)c(C)c12	11	-5	-6	16*	-6
Cc1cc2ccccc2n1CCNC(=O)C1CCCC1	0	-8	38*	.	15
Clc1cc(NCc2cccs2)ccc1N1CCOCC1	-2	-2	39*	.	11
COc1cc2c(cc1[N+](=O)[O-])-c1ccc([N+](=O)[O-])cc1C2=NNC(N)=S	3	.	13	.	1
O=c1cc(-c2ccc(F)cc2)oc2ccccc12	2	-7	53*	.	7
CC(C)NC(=O)N1CC2(C1)[C@H](c1ccccc1)[C@H](CO)N2C(=O)c1ccccn1	.	.	.	1	.
O=C(COC(=O)c1cc([N+](=O)[O-])ccc1N1CCOCC1)c1ccccc1Cl	1	-3	-7	4	10

Assay outcomes: PubChem, several laboratories
